Test results published in PubChem BioAssay (NCATS).
Inconclusive results are not listed. Activity calls are given as the source filed them. Calls follow the shape of the dose curve; as a rule, active = well fitted cell-killing curve with a large enough effect; inconclusive = small, poorly fitted or top-dose-only effect, or effect the other way; inactive = flat fitted curve, though single readings scatter.

Tests used:
Test in all cases: Primary qHTS to identify gynecologic anti-cancer compounds using libraries of approved drugs and bioactive compounds (AID 1345084); also: nearly all actives have a fitted effect of over 55% in size
C33A = conditions: Gynecologic cancer cell panel viability, ATPlite luminescence, 48 h; series mostly up to 57.5 µM
Procedure, shortened: (§1)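 In this quantitative HTS, cell killing is estimated from loss of ATP-dependent luciferase light. Cells see five compound concentrations over a 48 h exposure.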

CAOV3 = conditions: Gynecologic cancer cell panel viability, ATPlite luminescence, 48 h; series mostly up to 57.5 µM
Procedure, shortened: as §1

Es-2 = conditions: Gynecologic cancer cell panel viability, ATPlite luminescence, 48 h; series mostly up to 57.5 µM
Procedure, shortened: as §1

JEG-3 = conditions: Gynecologic cancer cell panel viability, ATPlite luminescence, 48 h; series mostly up to 57.5 µM
Procedure, shortened: as §1

PA-1 = conditions: Gynecologic cancer cell panel viability, ATPlite luminescence, 48 h; series mostly up to 57.5 µM
Procedure, shortened: as §1

SKOV3 = conditions: Gynecologic cancer cell panel viability, ATPlite luminescence, 48 h; series mostly up to 57.5 µM
Procedure, shortened: as §1

Tov-21-G = conditions: Gynecologic cancer cell panel viability, ATPlite luminescence, 48 h; series mostly up to 57.5 µM
Procedure, shortened: as §1

CASKI = conditions: Gynecologic cancer cell panel viability, ATPlite luminescence, 48 h; series mostly up to 57.5 µM
Procedure, shortened: as §1

HeLa = conditions: Gynecologic cancer cell panel viability, ATPlite luminescence, 48 h; series mostly up to 57.5 µM
Procedure, shortened: as §1

Hek293T = conditions: Gynecologic cancer cell panel viability, ATPlite luminescence, 48 h, control line for the selectivity index; series mostly up to 57.5 µM
Procedure, shortened: as §1

OV90 = conditions: Gynecologic cancer cell panel viability, ATPlite luminescence, 48 h; series mostly up to 57.5 µM
Procedure, shortened: as §1

Tov112D = conditions: Gynecologic cancer cell panel viability, ATPlite luminescence, 48 h; series mostly up to 57.5 µM
Procedure, shortened: as §1
% is scaled to controls: 0 for no effect and ±100 for the full control effect; potency is read from the fitted curve at half-maximal effect.

CNCc1ccc(-c2cc(-c3nc(-c4ccc(S(=O)(=O)C(C)C)cc4)cnc3N)on2)cc1
active: Potency (CAOV3) 14.1 µM | Potency (Es-2) 8.91 µM | Potency (PA-1) 11.2 µM | Potency (SKOV3) 3.16 µM | Potency (Tov-21-G) 1.58 µM
inactive: Potency (C33A) | Potency (JEG-3)

C[C@@H]1O[C@@H](O[C@H]2[C@H](OC(=O)[C@]34CCC(C)(C)C[C@H]3C3=CCC5[C@@]6(C)CC[C@H](O[C@@H]7O[C@H](C(=O)O)[C@@H](O)[C@H](O)[C@H]7O[C@@H]7O[C@H](CO)[C@H](O)[C@H](O)[C@H]7O)[C@@](C)(C=O)C6CC[C@@]5(C)[C@]3(C)C[C@H]4O)O[C@H](C)[C@H](O[C@@H]3O[C@H](C)[C@H](O)[C@H](O)[C@H]3O)[C@@H]2O)[C@H](O)[C@H](O)[C@H]1O[C@@H]1OC[C@@H](O)[C@H](O[C@@H]2O[C@H](CO)[C@@H](O)[C@H](O)[C@H]2O)[C@H]1O (stereo not given in full)
inactive: activity change, negative = cytotoxicity (C33A) 29.4% [at 6.55 µM] | activity change, negative = cytotoxicity (CASKI) 4.26% [at 6.55 µM] | activity change, negative = cytotoxicity (Es-2) 0.809% [at 6.55 µM] | activity change, negative = cytotoxicity (HeLa) 3.75% [at 6.55 µM] | activity change, negative = cytotoxicity (Hek293T) 8.68% [at 6.55 µM] | activity change, negative = cytotoxicity (JEG-3) -1.59% [at 6.55 µM] | activity change, negative = cytotoxicity (OV90) -26.3% [at 6.55 µM]

CC1=C2C[C@H]3O[C@@]3(C)CCC3O[C@@]3(C)C[C@@]2(O)OC1=O (stereo not given in full)
inactive: Potency (C33A) | Potency (CASKI) | Potency (Es-2) | Potency (HeLa) | Potency (Hek293T) | Potency (JEG-3) | Potency (OV90) | Potency (PA-1) | Potency (SKOV3) | Potency (Tov-21-G) | Potency (Tov112D)

Cc1c(F)cc(C(=O)NC2CC2)cc1-c1c(F)cn2c(C(C)(C)C)nnc2c1F
inactive: Potency (C33A) | Potency (CAOV3) | Potency (Es-2) | Potency (HeLa) | Potency (Hek293T) | Potency (JEG-3) | Potency (OV90) | Potency (PA-1) | Potency (SKOV3) | Potency (Tov-21-G) | Potency (Tov112D)

CC(C)(C)Nc1nc(Nc2ccc(C(N)=O)cc2)cc(N)c1C#N
inactive: Potency (CAOV3) | Potency (Es-2) | Potency (JEG-3) | Potency (OV90) | Potency (Tov112D)
active: Potency (C33A) 25.1 µM

COc1ccc(C(=O)n2c(C)c(Cc3cccc(O[C@@H](C)C(=O)O)c3)c3cc(OC(F)(F)F)ccc32)cc1
inactive: Potency (C33A) | Potency (CASKI) | Potency (Es-2) | Potency (HeLa) | Potency (Hek293T) | Potency (JEG-3) | Potency (OV90) | Potency (PA-1) | Potency (SKOV3) | Potency (Tov-21-G) | Potency (Tov112D)

COc1cc(NC(=O)Nc2cccc(CNC(=O)O[C@H]3CCOC3)c2)ccc1-c1cnco1
inactive: Potency (C33A) | Potency (CAOV3) | Potency (JEG-3) | Potency (Tov112D)
active: Potency (PA-1) 1.41 µM | Potency (Tov-21-G) 8.91 µM

NC(=O)c1cnc(NCCc2ccc(O)c(Cl)c2)nc1NCc1ccccc1
active: Potency (Es-2) 15.8 µM | Potency (HeLa) 25.1 µM | Potency (Hek293T) 20 µM | Potency (PA-1) 10 µM | Potency (Tov-21-G) 7.94 µM | Potency (Tov112D) 12.6 µM
inactive: Potency (C33A) | Potency (CAOV3) | Potency (JEG-3) | Potency (OV90)

C[S+](CC[C@H](N)C(=O)[O-])C[C@H]1O[C@@H](n2cnc3c(N)ncnc32)[C@H](O)[C@@H]1O (stereo not given in full)
inactive: Potency (C33A) | Potency (CASKI) | Potency (Es-2) | Potency (HeLa) | Potency (Hek293T) | Potency (JEG-3) | Potency (OV90) | Potency (PA-1) | Potency (SKOV3) | Potency (Tov-21-G) | Potency (Tov112D)

O=C(/C=C\n1cnc(-c2cc(C(F)(F)F)cc(C(F)(F)F)c2)n1)N1CC(F)(F)C1
inactive: Potency (C33A) | Potency (OV90)
active: Potency (CAOV3) 2.82 µM | Potency (Es-2) 3.16 µM | Potency (HeLa) 17.8 µM | Potency (Hek293T) 1.58 µM | Potency (PA-1) 1.41 µM

C=C1C(O)C(O)C2(CC3C(C)=CCC4C(C)(CO)CCCC34C)OC2C1O (stereo not given)
inactive: Potency (C33A) | Potency (CASKI) | Potency (Es-2) | Potency (HeLa) | Potency (Hek293T) | Potency (JEG-3) | Potency (OV90) | Potency (PA-1) | Potency (SKOV3) | Potency (Tov-21-G) | Potency (Tov112D)

CC(=O)OC12COC1CC(O)C1(C)C(=O)C(O)C3=C(C)C(OC(=O)C(O)C(NC(=O)OC(C)(C)C)c4ccccc4)CC(O)(C(OC(=O)c4ccccc4)C21)C3(C)C (stereo not given)
inactive: Potency (C33A) | Potency (CAOV3) | Potency (JEG-3) | Potency (OV90) | Potency (SKOV3) | Potency (Tov112D)

COc1cc2c(c(OC)c1CC=C(C)C)C[C@H](c1ccc(O)cc1O)CO2
inactive: Potency (C33A) | Potency (CASKI) | Potency (Es-2) | Potency (HeLa) | Potency (Hek293T) | Potency (JEG-3) | Potency (OV90) | Potency (PA-1) | Potency (SKOV3) | Potency (Tov-21-G) | Potency (Tov112D)

CC(C)Oc1ccc(C(=O)NC(CNC(=O)CN(C)C)Cc2ccc(-c3cn4cccc(C(C)O)c4n3)cc2)cc1Cl (stereo not given)
inactive: Potency (C33A) | Potency (CAOV3) | Potency (JEG-3) | Potency (OV90) | Potency (SKOV3)
active: Potency (HeLa) 0.251 µM | Potency (PA-1) 0.316 µM | Potency (Tov112D) 0.316 µM

O=C(c1ccc(/C=C/c2n[nH]c3ccccc23)cc1)N1CCNCC1
active: Potency (HeLa) 2.24 µM | Potency (OV90) 8.91 µM | Potency (PA-1) 8.91 µM
inactive: Potency (C33A) | Potency (CAOV3) | Potency (Hek293T)

COc1c2ccoc2cc2oc(CO[C@@H]3O[C@H](CO)[C@@H](O)[C@H](O)[C@H]3O)cc(=O)c12
inactive: Potency (C33A) | Potency (CASKI) | Potency (Es-2) | Potency (HeLa) | Potency (Hek293T) | Potency (JEG-3) | Potency (OV90) | Potency (PA-1) | Potency (SKOV3) | Potency (Tov-21-G) | Potency (Tov112D)
